# Compound activity (PubChem BioAssay)
# Nrf2 activator: activates Nrf2 signaling. 0.31% of 410,000 active. Potency, µM (highest dose often 46.1 µM), most hits filed as activators. AREc32 ARE-luciferase reporter (MCF7-derived line), luminescence, 24 h; also: nearly all actives have a fitted effect of over 65% in size
#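 Reporter line AREc32 (ARE-Fluc), seeded overnight in OPTI-MEM with 5% FBS; compound pin-transferred, 24 hr at 37 deg C, 5% CO2; luminescent read-out.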
# A549 viability: kills or reduces viability of A549 cells in Nrf2 counter-screen; A549 ARE-Fluc cells, CellTiter-Fluor viability, 18-24 h; Potency, µM (top dose mostly 46 µM), actives largely listed as inhibitors; 0.16% of 390,000 active
#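 Cytotoxicity counterscreen: CellTiter-Fluor fluorescence was measured in A549 ARE_Fluc cells after 18-24 h of compound exposure in a concentration series. The subsequent BugLite luminescent read reports ARE-luciferase activity.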
# Nrf2 block: blocks Nrf2 signaling; A549 ARE-Fluc reporter, luciferase luminescence, 18-24 h; Potency, µM (highest dose often 46 µM), hits mostly inhibitors; 2.1% of 360,000 active; AID 504444; also: nearly all actives have a fitted effect of over 60% in size
#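 Two sequential reads on A549 ARE_Fluc cells exposed to compound for 18-24 h: a CellTiter-Fluor fluorescence read for viability, then a luciferase luminescence read for Nrf2/ARE activity.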
# S2 tox: cell viability loss in ATXN counter-screen | S2 cells (HEK-293 line with an ATXN2-luciferase reporter) viability, CellTiter-Fluor protease fluorescence, 24 h | Potency, µM (series often up to 56.7 µM), hits mostly cytotoxic | 0.49% of 400,000 active | AID 651635; also: nearly all actives have a fitted effect of over 40% in size
# ATXN2 expr inh: ATXN2 expression inhibition; HEK-293 ATXN2-luciferase reporter, luminescence, 24 h; Potency, µM (top dose mostly 57 µM), usual class: inhibitors; 0.72% of 360,000 active; AID 1745845; also: nearly all actives have a fitted effect of over 55% in size
#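 ATXN2-luciferase reporter cells (luciferase flanked by upstream and downstream ATXN2 gene portions) were treated 24 h at 37 °C with compounds at up to 57 uM. SteadyGlo luminescence gave expression; GF-AFC fluorescence gave viability.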
# Numbers stand for hits; . = inactive; ? = inconclusive; / = no result given; [ ] = another dose, or the depositor's remark. Most compounds without a hit are left out; they make up all but 2.9% or so of the library. Calls follow the shape of the dose curve; as a rule, active = well fitted curve in the direction sought with a large enough effect; inconclusive = small, poorly fitted or top-dose-only effect, or another doubt; inactive = no such curve, though single readings can be large; an effect the other way counts as inactive or inconclusive.
SMILES,Nrf2 activator,A549 viability,Nrf2 block,S2 tox,ATXN2 expr inh
COC(=O)c1sc(NC(=S)NC(=O)c2cccc(Br)c2)nc1C,16µM,.,.,.,/
CCCn1c(C)cc(C(=O)COc2ccc(C)nc2[N+](=O)[O-])c1C,.,.,.,.,.
COc1ccc(C(CCNCc2ccc(OC(C)C)cc2)C(C)C)cc1 (stereo unspecified),.,.,.,?,?
CC(C)CC(=O)/C=C/n1c(=S)oc2ccccc21,11.2µM,.,.,/,?
CCc1ccc(S(=O)(=O)/N=C2\C=C(Nc3ccc(C(=O)O)cc3)C(=O)c3ccccc32)cc1,.,.,.,?,?
CCN(CC)C(=O)CSc1nnc2nnc3cc(OC)ccc3n12,.,?,18µM,.,.
Cc1nc2cc(-c3cccc(F)c3)nn2c(N2CCN(C(=O)c3ccco3)CC2)c1C,13µM,.,.,.,.
Cc1sc2ncnc(SCc3ccco3)c2c1C,3.2µM,.,.,.,.
CC1(C)CCN2CCC(C)(C)c3c(O)ccc1c32,.,.,?,?,3.2µM
COc1ccc(-c2cn3c(C)c(C(=O)N4CCc5ccccc5C4)sc3n2)cc1,.,.,16µM,.,.
COC(=O)c1sc2cccc(F)c2c1S(=O)(=O)NC(C)c1ccccc1 (stereo unspecified),?,.,.,.,.
Cc1ccc(-c2nc3ccccc3[nH]2)cc1NC(=O)COc1ccccc1[N+](=O)[O-],.,?,?,/,/
CCOC(=O)c1ccc(N2C(=O)c3[nH]nc(-c4ccc(OCC)cc4)c3C2c2cccs2)cc1 (stereo unspecified),.,.,18µM,?,?
Oc1c(CNc2ccccc2)cc(COCc2ccccc2)c2cccnc12,.,.,.,.,?
CCCn1nc(NC(=O)c2cccs2)c2cc3cc(C)ccc3nc21,.,.,16.4µM,/,.
Cc1ccc(NC(=O)CN2C(=O)C(C)(C)c3cc(S(=O)(=O)N4CCCCC4)ccc32)c(Br)c1,.,.,/,.,.
Cc1ccc(-c2nnc(NC(=O)c3ccc([N+](=O)[O-])o3)o2)c(C)c1,7.1µM,?,?,?,?
CCN(CC)c1ccc(NC(=O)CCS(=O)(=O)c2cc3c(cc2Cl)NC(=O)CO3)c(C)c1,.,?,16µM,.,.
COc1ccc(NS(=O)(=O)c2ccc3c(c2)Cc2ccccc2-3)cn1,.,.,16µM,.,.
Cc1csc2ncnc(NNC(=O)c3ccc(Cl)cc3)c12,.,.,21µM,?,?
C=CCSc1n[nH]c(-c2ccc(OCCCC)cc2)n1,.,.,.,28µM,?
C=C(C)n1c(=O)n(Cc2ccc(C)cc2)c2ccccc21,.,.,16µM,.,/
COc1cccc2c1C(CO)N1C(C#N)C3CC(C(=O)O)C(C1C2)N3C (stereo unspecified),.,.,?,.,0.282µM
N#C/C(=C\c1ccc(O)c([N+](=O)[O-])c1)c1nc2ccccc2s1,.,15µM,?,?,.
CC[C@@]1(O)C(=O)OCc2c1cc1n(c2=O)Cc2cc3cc(O)ccc3nc2-1,/,/,/,/,0.038µM
SMILES,Nrf2 activator,A549 viability,Nrf2 block,S2 tox,ATXN2 expr inh
O=C(NCc1cc(C(F)(F)F)ccc1Cl)c1cccc2c1C(=O)c1ccc(N3CCC(N4CCCCC4)CC3)cc1S2(=O)=O,.,/,/,?,25µM
CCc1c(C2(O)CCCCC2)[nH]c2cc(C(F)(F)F)ccc12,.,.,?,32µM,?
Cc1cc(C)cc(-n2ncc3c2CCCC3NC(=O)c2cc(C)n(C)n2)c1 (stereo unspecified),.,.,.,?,.
COC[C@H](NC(=O)c1cnc(C)s1)C(=O)N[C@@H](COC)C(=O)N[C@@H](Cc1ccccc1)C(=O)[C@@]1(C)CO1,/,/,/,/,0.22µM
O=C(CCCOc1ccc(Cl)cc1)N1CCCCC1,.,.,?,.,.
CCc1oc2ccccc2c1C(=O)c1cc(I)c(O)c(I)c1,/,/,/,.,.
Cc1nc(NC(C)c2ccccc2)c2oc3ccccc3c2n1 (stereo unspecified),.,.,13µM,.,?
O=C(NCc1cccnc1)c1ccc(NC(=O)c2cccc([N+](=O)[O-])c2)cc1,.,.,4.61µM,.,/
O=C(Nc1ccccc1N1CCOCC1)c1ccccc1NS(=O)(=O)c1ccc(F)cc1,.,.,.,.,.
CCOc1ccc(-c2ccc(/C=C3/C(=N)N4C=CSC4=NC3=O)o2)c([N+](=O)[O-])c1,.,.,?,/,25.1µM
CCOC(=O)C1=C(CN(C)Cc2ccccc2)NC(=O)NC1c1ccc(OC(C)C)cc1 (stereo unspecified),.,.,26µM,?,?
Cc1cc2c(SCC(=O)NC3CCCCC3)ncnc2s1,.,.,?,.,.
C=CCC[C@@H](Cc1ccc(F)cc1)C(=O)OC[C@H](Cc1c[nH]c2ccccc12)NC(=O)[C@@H](CC=C)CC(=O)N[C@@H](CO)Cc1ccccc1,.,.,.,?,.
O=C(Nc1ccc(S(=O)(=O)N2CCCCC2)cc1)c1ccc(CN2CCc3ccccc3C2)cc1,.,.,0.326µM,.,.
CCCCC(=O)NC(c1ccc(C(C)C)cc1)c1ccc2cccnc2c1O (stereo unspecified),.,.,?,.,.
CCCCN1C(=O)c2[nH]nc(-c3ccccc3O)c2C1c1ccc(OCc2ccccc2)c(OC)c1 (stereo unspecified),.,.,?,/,/
NCCCC[C@H](NC(=O)[C@@H]1CCCN1C(=O)[C@@H]1CSSC[C@H](NC(=O)CNC(=O)CNC(=O)CN)C(=O)N[C@@H](Cc2ccc(O)cc2)C(=O)N[C@@H](Cc2ccccc2)C(=O)N[C@@H](CCC(N)=O)C(=O)N[C@@H](CC(N)=O)C(=O)N1)C(=O)NCC(N)=O,/,/,/,.,/
Cc1ccc(CN(C(=O)c2ccc([N+](=O)[O-])cc2)c2ccccn2)cc1,.,.,.,.,.
FC(F)(F)c1cccc(N2CCN(c3ccc4nnc(-c5ccccc5)n4n3)CC2)c1,.,?,16µM,?,?
Clc1nc(NCC2CCCO2)c2[nH]cnc2n1 (stereo unspecified),/,.,.,/,/
O=C(CCN1CCCCC1)c1ccc2c(c1)OCCO2,18µM,.,.,.,.
CN(CC(=O)Nc1ccc(Cl)c(C(F)(F)F)c1)C(=O)c1ccc(OCC2CCCO2)cc1 (stereo unspecified),.,?,16.4µM,.,.
Cc1ccc(NC(=O)c2ccc(CN3CCc4ccccc4C3)cc2)cc1,.,.,?,.,.
CC(C)Oc1ccc(C(=O)NCC2Cc3cc(F)cc(-c4cnccn4)c3O2)cc1 (stereo unspecified),/,/,/,.,/
Cc1ccc(-n2c(=O)c3c(cnn3C)n(CC(=O)Nc3cc(C)ccc3C)c2=O)cc1,.,.,.[9.27 µM],.,.
COc1ccc(CNC(=O)C2CCCN(S(=O)(=O)N(C)c3ccc(F)cc3)C2)cc1OC (stereo unspecified),.,.,23µM,/,/
CSc1ccc(CCNC(=O)c2ccc(CS(=O)Cc3ccc(Cl)cc3)o2)cc1 (stereo unspecified),.,.,.,.,.
CCOc1cc(Cl)c(S(=O)(=O)NCCCn2ccnc2)cc1Cl,.,.,16µM,?,/
N#Cc1cccc(NC(=O)CSc2ccc3c4c(cccc24)C(=O)c2ccccc2-3)c1,?,26µM,?,?,?
O=C(NC(NC(=S)Nc1cccc(Cl)c1)C(Cl)(Cl)Cl)OCc1ccccc1 (stereo unspecified),.,?,16µM,?,?
